Test results as given in PubChem BioAssay (EPA / NIEHS).
Results filed as inconclusive are left out. Activity calls are given as the source filed them. Rule for the calls: active = hit-call score of the fitted dose curve at least 0.9, where 1 is the maximum; inconclusive = response in the unintended direction; inactive = score below 0.9. Where a SMILES comes first, the peptide text is derived from it. Bridges are numbered along the chain shown (N, C = ends).

How the values were obtained:
[1] = TOX21_p53_BLA_p3_viability: Viability Assessment in the Tox21 HCT-116 p53 Agonism Beta-lactamase Assay, Phase 3 (AID 2283593);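 note: cells exposed to compound for 16 h before reading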
Procedure, shortened: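 HCT-116 cells (4000/well) rested 5 h at 37C, then got DMSO compounds by pin tool (217-fold dilution) for 16 h at 37C, 5% CO2. After the bla read, CellTiter-Glo was added and luminescence read at 30 min, room temperature.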

[2] = molecular target: Cellular tumor antigen p53 (Homo sapiens) (UniProt P04637); assay: TOX21_p53_BLA_p3_ratio: Tox21 HCT-116 p53 Agonism Beta-lactamase Assay, Ratio, Phase 3 (AID 2283596)
Procedure, shortened: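 HCT116 p53-bla cells (4000/well) given compound in DMSO (217-fold dilution) after 5 h, incubated 16 h at 37C. CCF4-AM substrate 2 h at room temperature; 460/530 nm emission ratio, gain fitted against DMSO.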

[3] = molecular target: Cellular tumor antigen p53 (Homo sapiens) (UniProt P04637); assay: TOX21_p53_BLA_p5_ratio: Tox21 HCT-116 p53 Agonism Beta-lactamase Assay, Ratio, Phase 5 (AID 2283599)
Procedure, shortened: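 HCT-116 cells carrying a p53-inducible beta-lactamase reporter were seeded at 4000 cells/well and dosed after 5 h with compound in DMSO (217-fold dilution). After 16 h at 37C, CCF4-AM substrate was added for 2 h, and the 460/530 nm emission ratio was scored as gain-of-signal versus DMSO.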

[4] = molecular target: Cellular tumor antigen p53 (Homo sapiens) (UniProt P04637); assay: TOX21_p53_BLA_p4_ratio: Tox21 HCT-116 p53 Agonism Beta-lactamase Assay, Ratio, Phase 4 (AID 2283601)
Procedure, shortened: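 HCT116 cells carrying an inducible beta-lactamase reporter were plated at 4000 cells/well, rested 5 h, then exposed to compounds in DMSO (217-fold dilution) for 16 h at 37C. CCF4-AM substrate was loaded 2 h at room temperature; 460/530 nm emission ratio scored gain-of-signal versus DMSO.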

[5] = TOX21_p53_BLA_p5_viability: Viability Assessment in the Tox21 HCT-116 p53 Agonism Beta-lactamase Assay, Phase 5 (AID 2283600)
Procedure, shortened: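 After the 460/530 nm beta-lactamase measurement, the wells received an ATP-detection luciferase reagent; signal was read 30 min later at RT. Compound treatment lasted 16 h on cells pre-incubated 5 h post-seeding.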

[6] = TOX21_p53_BLA_p4_viability: Viability Assessment in the Tox21 HCT-116 p53 Agonism Beta-lactamase Assay, Phase 4 (AID 2283597);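 note: hits lower the luminescence signal meaning cytotoxicity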
Procedure, shortened: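 Following a 16 h exposure at 37C, the treated HCT116 wells were first read for the FRET ratio. They were then lysed with CellTiter-Glo, and ATP luminescence was recorded after 30 min at room temperature.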

Measured: outcome

Sequence of Cellular tumor antigen p53 (Homo sapiens) (P04637 whole entry, looked up): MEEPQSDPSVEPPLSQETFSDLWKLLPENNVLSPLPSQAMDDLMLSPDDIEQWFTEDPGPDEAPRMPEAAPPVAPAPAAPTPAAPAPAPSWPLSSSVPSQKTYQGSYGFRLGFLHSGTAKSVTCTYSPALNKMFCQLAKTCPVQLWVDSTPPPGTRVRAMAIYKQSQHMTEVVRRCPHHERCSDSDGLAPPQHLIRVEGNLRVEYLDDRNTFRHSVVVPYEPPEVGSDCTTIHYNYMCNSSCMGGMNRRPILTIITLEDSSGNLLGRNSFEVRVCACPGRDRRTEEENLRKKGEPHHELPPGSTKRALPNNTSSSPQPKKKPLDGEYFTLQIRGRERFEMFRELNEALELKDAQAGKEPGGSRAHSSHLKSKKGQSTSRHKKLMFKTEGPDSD

CC(=O)c1cnccn1
inactive: [1] | [2] | [3] | [4]

O=c1oc2c(O)c(O)cc3c(=O)oc4c(O)c(O)cc1c4c23
inactive: [1] | [2] | [3]

Nc1ccc(C(=O)NCC(=O)O)cc1
inactive: [1] | [2] | [3] | [5] | [4]

O=P(O)(O)OP(=O)(O)OP(=O)(O)O
inactive: [1] | [2] | [3] | [5] | [4]

Cc1cc([N+](=O)[O-])ccc1N
inactive: [1] | [2] | [6] | [3] | [4]

CN[C@@H]1[C@@H](O)[C@@H](O[C@@H]2[C@@H](O)[C@H](O[C@H]3O[C@H](CN)[C@@H](O)[C@H](O)[C@H]3O)[C@@H](N)C[C@H]2NC(=O)C(O)CN)OC[C@]1(C)O (some centres not stated)
inactive: [1] | [2] | [6] | [4]

O=C(O)c1cc(C(=O)O)cc(C(=O)O)c1
inactive: [1] | [2] | [6] | [4]

CCCCNC(=O)NCCCC
inactive: [1] | [2] | [6] | [3] | [5] | [4]

CC1(C)OC[C@@H](COC(=O)CCc2ccc(OC[C@@H](O)CNCCNC(=O)N3CCOCC3)cc2)O1
inactive: [1] | [2] | [6] | [3] | [5] | [4]

N[C@@H](CSCCCO)C(=O)O
inactive: [1] | [2] | [6] | [3] | [5] | [4]

C[C@H]1O[C@H](O[C@H]2[C@H](O)[C@@H](O)[C@@H](O[C@H]3[C@H](O)[C@@H](O)[C@H](O)O[C@@H]3CO)O[C@@H]2CO)[C@H](O)[C@@H](O)[C@@H]1N[C@H]1C=C(CO)[C@@H](O)[C@H](O)[C@H]1O
inactive: [1] | [2] | [3] | [5] | [4]

CO[C@H]1O[C@@H]2O[C@@]3(C)CC[C@H]4[C@H](C)CC[C@@H]([C@H]1C)[C@@]24OO3
inactive: [1] | [2] | [3] | [5] | [4]

NCCCC[C@H](NC(=O)[C@@H]1CCCN1C(=O)[C@@H]1CSSC[C@H](NC(=O)CNC(=O)CNC(=O)CN)C(=O)N[C@@H](Cc2ccc(O)cc2)C(=O)N[C@@H](Cc2ccccc2)C(=O)N[C@@H](CCC(N)=O)C(=O)N[C@@H](CC(N)=O)C(=O)N1)C(=O)NCC(N)=O (H-GGGCYFQNCPKG-NH2; disulfide 4-9)
inactive: [1] | [2] | [5]

COc1cc(Cl)ccc1Cl
inactive: [1] | [2] | [6] | [5]

CC(C(=O)O)c1ccc2c(c1)Cc1cccnc1O2 (configuration not stated)
inactive: [1] | [2] | [3] | [5]

CC#N
inactive: [1] | [2] | [3]
